# A selection: hits, their analogues and other compounds. The true share with any hit is near 1.6%.
# KCNQ2 enhance – KCNQ2 (rat) channel potentiation; O88943; 310,000 compounds, 0.54% hits; CHO-K1 KCNQ2, FluxOR thallium flux fluorescence; stronger effect = higher value; B-score at 10 µM;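 active = fluorescence ratio B-score at least 3 SD of library B-scores, with initial fluorescence B-score within 3 of them, cut at about 5.3 in these data; same plate scores as AID 2156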;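 note: B-score of peak minus minimum over baseline fluorescence ratio after K+ and Tl+ stimulus; positive B-score means potentiation of KCNQ2 with more thallium influx and brighter signal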
# Target sequence (O88943 whole entry, looked up): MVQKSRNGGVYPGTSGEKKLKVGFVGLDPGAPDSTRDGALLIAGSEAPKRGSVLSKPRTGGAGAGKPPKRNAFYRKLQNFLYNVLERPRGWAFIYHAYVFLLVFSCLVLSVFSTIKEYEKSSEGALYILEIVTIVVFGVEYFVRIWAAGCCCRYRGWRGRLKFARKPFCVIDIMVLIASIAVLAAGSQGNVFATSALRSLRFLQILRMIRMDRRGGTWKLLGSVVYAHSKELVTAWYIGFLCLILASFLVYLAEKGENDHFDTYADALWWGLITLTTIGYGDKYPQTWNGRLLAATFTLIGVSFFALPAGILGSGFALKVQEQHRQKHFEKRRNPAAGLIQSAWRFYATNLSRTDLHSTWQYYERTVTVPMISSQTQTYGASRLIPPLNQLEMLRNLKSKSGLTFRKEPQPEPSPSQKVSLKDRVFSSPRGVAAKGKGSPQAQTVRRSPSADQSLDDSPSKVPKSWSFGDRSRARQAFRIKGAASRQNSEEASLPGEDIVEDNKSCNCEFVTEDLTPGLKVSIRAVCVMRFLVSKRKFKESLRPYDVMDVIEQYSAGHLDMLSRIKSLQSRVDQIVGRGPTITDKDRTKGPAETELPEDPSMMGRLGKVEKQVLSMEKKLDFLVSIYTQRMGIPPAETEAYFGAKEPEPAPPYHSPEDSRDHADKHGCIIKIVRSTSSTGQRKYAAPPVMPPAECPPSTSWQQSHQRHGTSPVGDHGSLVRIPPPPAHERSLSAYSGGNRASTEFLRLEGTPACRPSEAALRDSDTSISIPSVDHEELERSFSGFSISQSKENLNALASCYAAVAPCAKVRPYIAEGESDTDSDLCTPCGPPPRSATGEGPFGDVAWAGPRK
# KCNQ2 inh – blocks the rat KCNQ2 potassium channel. O88943. B-score at 10 µM. 310,000 compounds, 1.1% hits. CHO-K1 KCNQ2, FluxOR thallium flux, 20 min; stronger effect = lower value;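 active = fluorescence ratio B-score at most minus 3 library SDs, with starting brightness B-score within 2 library SDs, cut at about -5.5 in these data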
# Active calls of the source: *; i = inactive; x = not tested or not shown.
SMILES,KCNQ2 enhance,KCNQ2 inh
CCn1nc(C)c(NC(=O)CC23CC4CC(CC(C4)C2)C3)c1C,21.2*,i
COc1cccc(NC(=O)c2ccc(NC(=O)C(C)(C)C)cc2)c1,1.23,i
COc1cc(CNCCN2CCOCC2)ccc1OCc1ccc(Cl)cc1Cl,x,i
CCOCCCNC(=O)c1ccc2c(c1)OCO2,x,i
COC(=O)CCSc1nc(N2CCOCC2)c2c(c1C#N)CC(C)(C)OC2,1.84,i
c1csc(C(c2nnnn2C2CCCCC2)N2CCCC3(CCCCC3)C2)c1 (configuration not stated),x,i
COc1ccc2c(c1)[nH]c1c(N3CCN(Cc4ccc5c(c4)OCO5)CC3)ncnc12,-8.09,-8.09*
O=C(Nc1cc(C(F)(F)F)ccc1N1CCOCC1)C1Cc2ccccc2CN1C(=O)c1ccco1 (configuration not stated),-6.45,-6.45*
COC(=O)CSc1nc2cc(OC)ccc2cc1C#N,0.06,i
O=C(c1cc(-c2cccnc2)nc2ccccc12)N1CCCc2ccccc21,x,i
O=C(NCCn1cc(SCc2ccc(F)cc2)c2ccccc21)c1c(F)cccc1F,0.27,i
COc1cccc(OC)c1OC(=O)c1cnccn1,1.24,i
Cc1ccc(C)c2[nH]c(=O)c(C(c3nnnn3C3CCCC3)N3CCOCC3)cc12 (configuration not stated),-6.08,-6.08*
O=C(CNC(c1ccccc1)c1ccccc1)Nc1ccccc1-c1ccccc1,-6.3,-6.3*
COc1ccc(C(=O)NCc2nnc(SC)n2C2CCCCC2)cc1,x,i
COc1ccc(-c2nc(NC(=O)Cn3c(=O)oc4ccccc43)sc2C)cc1,x,i
O=C(NCc1ccccn1)c1cccc(NS(=O)(=O)c2cccc(Cl)c2)c1,2.61,i
Cc1ccc(-c2nnc(-c3ccc4c(c3)OCO4)o2)cc1,x,i
CCOc1ccc(C2=NNC(c3cccs3)=Nc3ccc(OC)cc32)cc1,-5.62,-5.62*
CC(NCC(O)COc1ccc2ccccc2c1)c1ccccc1 (configuration not stated),0.03,i
O=C(COC(=O)CC(c1ccccc1)c1ccccc1)Nc1ccc(F)c(F)c1,-8.08,-8.08*
Cc1ccc(OCc2nnc(SCC(=O)C(C)(C)C)n2Cc2ccco2)cc1,-7.01,-7.01*
CC(C)c1nc2ccccc2c2nnc(SCC(=O)NCc3ccco3)n12,x,i
O=C(Cn1nc(-c2ccccc2)nc1-c1ccccc1)OC1CCCCC1,-6.09,-6.09*
Cc1ccc(NC(=O)Cn2nnc(-c3ccc4c(c3)OCO4)n2)cc1F,0.01,i
SMILES,KCNQ2 enhance,KCNQ2 inh
Cn1c(CC(=O)Nc2ccccc2)c(Sc2ccccc2)c2ccccc21,-6.15,-6.15*
CCOC(=O)c1cc2c(s1)-c1c(C)cccc1OC2,x,i
OC1CN=C2CCCc3c2n(c2ccc(Cl)cc32)C1 (configuration not stated),x,i
Cc1ccc(-c2cc(C(=O)NC3=NCCS3)c3cc(Br)ccc3n2)o1,-6.27,-6.27*
CC(NC(=O)C1CCCC1)c1ccc2c(c1)OCCO2 (configuration not stated),1.78,i
COC(=O)c1ccc(COc2ccccc2/C=C(\C#N)C(=O)Nc2ccc(C)cc2C)cc1,x,i
COC(=O)c1cc(NS(=O)(=O)c2ccc(N3CCOCC3)c(NC(C)=O)c2)cc(C(=O)OC)c1,x,i
Cc1csc(NC(=O)CSc2nnc(-c3ccco3)n2C)n1,0.14,i
COc1cc(-n2c(C)nc3cccnc32)c(Cl)cc1C(=O)O,1.14,i
COc1ccc(-c2c[n+](CC(=O)OC3CC(C)CCC3C(C)C)c3n2CCC3)cc1 (configuration not stated),0.47,i
CC(NC(=O)c1ccc(NS(C)(=O)=O)cc1)c1ccccc1 (configuration not stated),0.07,i
Cc1ccc(N2C(=O)c3ccccc3C2Nc2ccccc2)nc1 (configuration not stated),x,i
Cn1c2ccccc2c2cc(/C=N/NC(=O)c3cc(O)ccc3O)ccc21,-7.17,-7.17*
COc1ccc(CCN(Cc2cc3cc(C)ccc3[nH]c2=O)C(C)=O)cc1OC,0.28,i
COc1ccc(CCNC(=O)c2cccc(NC(=O)CC3SC(N4CCCCC4)=NC3=O)c2)cc1OC (configuration not stated),1.9,i
CC(=O)OCC1OC(n2ncc(=O)n(Cc3ccccc3)c2=O)C(OC(C)=O)C1OC(C)=O (configuration not stated),x,i
CC1CCN(c2cc(N)c(Cl)cc2[N+](=O)[O-])CC1,-6.47,-6.47*
CCCCn1c2c(c(=N)c3ccccc31)CCC2,x,i
Cc1cc(Cl)ccc1OC(C)C(=O)N1CCCN(C(=O)C(C)Oc2ccc(Cl)cc2C)CC1 (configuration not stated),-6.2,-6.2*
CC1(C(=O)NC2CCCC2)CCC(=O)N1Cc1ccccc1Cl (configuration not stated),0.55,i
Cc1ccc(-c2nnc(SCC(=O)Nc3ccccc3N3CCOCC3)o2)cc1,x,i
Cc1ccccc1NC(=O)OCCN1CCN(Cc2ccccc2)CCC1=O,-6.35,-6.35*
OCCNc1ncnc2c1c(-c1ccccc1)c(-c1ccccc1)n2Cc1ccco1,x,i
Cc1cc(SC#N)cc(C)c1NC(=O)CCl,6.31*,i
CC(C)Oc1cccc(C(=O)C2CCCN(Cc3ccc(Oc4ncccn4)cc3)C2)c1 (configuration not stated),-7.77,-7.77*
SMILES,KCNQ2 enhance,KCNQ2 inh
N/C(=N\OC(=O)c1cc(-c2ccccc2)nc2ccccc12)c1cccnc1,x,i
COc1cccc(/C=N/NC(=O)c2c(-c3ccccc3)noc2C)c1O,x,i
COc1ccc(S(=O)(=O)NCCOc2ccccc2)cc1-n1cnnn1,3.14,i
COc1ccccc1/C=C/C(=O)NC(=S)NCC1CCCO1 (configuration not stated),-7.08,-7.08*
COc1ccc(/C=C2\C(=O)c3ccccc3OC2c2ccccc2)cc1 (configuration not stated),x,i
Cc1ccc(CN2CCc3c(OCC(=O)Nc4cccc(C)c4C)cccc3C2=O)cc1,-7.17,-7.17*
O=[N+]([O-])c1c(NCCO)cc(N2CCCCCC2)c2nonc12,x,i
COc1ccc(CN(C)CC(O)COc2ccc(-c3ccccc3)cc2)cc1OC (configuration not stated),0.56,i
CC(C)(C)c1cc(C(=O)Nc2cccc3ccccc23)ccn1,-5.8,-5.8*
O=C1c2cccc3c([N+](=O)[O-])ccc(c23)C(=O)N1c1ccccn1,x,i
Cc1cc(C)cc(N(C(=O)CNS(=O)(=O)c2ccccc2)C(C(=O)NCc2ccccc2)c2ccc(C)o2)c1 (configuration not stated),x,i
Cc1cc(Cl)c(OCCCNCc2ccccc2)c(Br)c1,x,i
CCCC(O)(c1ccc(OC)cc1)C(CN1CCOCC1)c1ccc(Cl)cc1 (configuration not stated),5.19,i
Cc1ccc(C2=NN(C(=O)c3cccs3)C(c3ccccc3O)C2)cc1 (configuration not stated),x,i
